Source: PubChem (The Scripps Research Institute Molecular Screening Center)
Shown are actives, neighbours in structure and some others; about 3.5% of the full set was active somewhere.
MITF primary = human MITF inhibition, primary screen. O75030. AlphaScreen MITF homodimerization, bead proximity signal. inhibition, % at 2.6 µM. 0.91% of 650,000 active. AID 1259374; in the data active = inhibition above about 50%;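 note: 0% = vehicle wells with protein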
Target sequence (O75030 whole entry, looked up): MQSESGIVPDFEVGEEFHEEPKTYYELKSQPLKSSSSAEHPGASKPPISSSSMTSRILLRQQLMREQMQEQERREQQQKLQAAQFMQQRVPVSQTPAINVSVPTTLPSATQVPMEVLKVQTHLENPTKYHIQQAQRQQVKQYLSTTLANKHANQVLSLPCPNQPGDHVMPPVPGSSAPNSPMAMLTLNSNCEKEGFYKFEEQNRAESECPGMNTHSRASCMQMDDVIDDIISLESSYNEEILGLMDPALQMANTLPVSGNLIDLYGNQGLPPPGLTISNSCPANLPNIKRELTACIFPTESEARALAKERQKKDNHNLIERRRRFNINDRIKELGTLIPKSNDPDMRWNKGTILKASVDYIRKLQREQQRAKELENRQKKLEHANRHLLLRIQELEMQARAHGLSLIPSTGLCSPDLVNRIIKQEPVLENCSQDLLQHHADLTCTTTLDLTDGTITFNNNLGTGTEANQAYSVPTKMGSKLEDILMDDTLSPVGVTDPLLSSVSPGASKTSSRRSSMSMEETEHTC
GPR151 activ = activators of human GPR151; activation, % at 11.2 µM; AID 1508602; PathHunter beta-arrestin GPR151 cells, luminescence; 1% of 650,000 active; in the data active = activation above about 4.9%;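 note: 0% = median of compound wells and 100% = cells with positive control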
FBW7 act = activators of human E3 ligase FBW7. AID 1259310. 0.13% of 650,000 active. Q969H0. normalized activity (activation), % at 26.1 µM. AlphaScreen FBW7–phospho-cyclin E peptide binding, activator screen; in the data active = normalized activity above about 1.9%;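 note: purified mutant Fbw7 with reduced substrate affinity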
TEAD-YAP block = TEAD-YAP interaction inhibition | HEK-TIYL cells, TEAD-Gal4/YAP UAS-luciferase luminescence | inhibition, % at 9.12 µM | 1.4% of 640,000 active; in the data active = inhibition above about 32%;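 note: 0% = median of test compound wells and 100% = reference inhibitor wells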
GPR151 confirm = human GPR151 activation, confirmation screen; 6,700 tested, under 10 active; AID 1508609; GPR151 PathHunter beta-arrestin cells, luminescence, 90 min; % of EA-reagent control over plate median; shares compounds with GPR151 activ; activation, % at 11.2 µM;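 active = mean percent activation across replicates above the confirmation screen cutoff of 4.91%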
GPR119 ag = counter-screen for GPR151 activators: effect on human GPR119. 0.3% of 6,700 active. activation, % at 11.2 µM. shares compounds with GPR151 activ. GPR119 PathHunter beta-arrestin cells, luminescence, 90 min; 0 = compound-well median, 100 = enzyme-acceptor control;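 active = mean percent activation in the counterscreen above 29.09%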;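 note: counterscreen on off-target GPR119 to flag nonselective hits from the GPR151 activator screen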
* = called active by the depositor.

Screening Cc1cc(C)cc(NC(=O)c2cc3ccccc3o2)c1 returned MITF primary 2.0, GPR151 activ -0.6, FBW7 act 0.0 and TEAD-YAP block -26.6.
Screening Cc1ccc(N2C(=O)CSC2c2cccc(Br)c2)cc1 (stereo not drawn) returned MITF primary 9.1, GPR151 activ 0.6, FBW7 act 0.0 and TEAD-YAP block -12.9.
O=C(COc1ccccc1Cl)NC1CCCCCC1 was read as MITF primary -14.2, GPR151 activ 4.9*, FBW7 act 0.0, TEAD-YAP block -53.4, GPR151 confirm 1.0 and GPR119 ag 4.8.
CCCCc1cc(=O)oc2c(C)c(OCC(=O)OC(C)(C)C)ccc12 was read as MITF primary 5.9, GPR151 activ 5.7*, FBW7 act 0.3, TEAD-YAP block -1.6, GPR151 confirm 0.5 and GPR119 ag -0.9.
CCCCN(CC)S(=O)(=O)c1ccccc1 was read as MITF primary -26.5, GPR151 activ -0.8, FBW7 act 0.1 and TEAD-YAP block 0.3.
For CCCCN(CCCC)S(=O)(=O)c1ccc2c(c1)nc1n2CCC1 the results were MITF primary 5.4, GPR151 activ -0.5, FBW7 act -0.1 and TEAD-YAP block -3.3.
O=C(c1ccccc1[N+](=O)[O-])N1CCN(Cc2ccc3c(c2)OCO3)CC1 was read as MITF primary -7.5, GPR151 activ 0.3, FBW7 act 0.2 and TEAD-YAP block 1.3.
CCOC(=O)c1ccc(OCC2c3cc(OC)c(OC)cc3CCN2C(=O)c2ccc(OC)c(OC)c2)cc1 (stereo not drawn) was read as MITF primary 1.2, GPR151 activ 0.9, FBW7 act -0.1 and TEAD-YAP block -18.1.
`COc1ccccc1NC(=O)CSc1nnc(CCNC(=O)c2ccc(C)cc2)n1C` gave MITF primary 11.9, GPR151 activ 6.1*, FBW7 act 0.0, TEAD-YAP block -0.9, GPR151 confirm 0.9 and GPR119 ag 3.6.
`COc1ccc(NC(=O)COc2ccccc2C)cc1OC` gave MITF primary -9.8, GPR151 activ 1.3, FBW7 act 0.7 and TEAD-YAP block -14.4.
Nc1ccc2nc(-c3ccc(N=Cc4cc([N+](=O)[O-])cc([N+](=O)[O-])c4O)cc3)[nH]c2c1 was read as MITF primary 1.5, GPR151 activ 7.0*, FBW7 act -0.1, TEAD-YAP block 1.6, GPR151 confirm -0.1 and GPR119 ag 3.2.
Cc1cccc(NC(=O)C(=S)NC2CCCC2)c1C was read as MITF primary -12.3, GPR151 activ 8.2*, FBW7 act 0.2, TEAD-YAP block -26.4, GPR151 confirm 0.6 and GPR119 ag 9.3.
For CC(=O)c1ccc(C(C)(C)C)cc1NC(=O)c1ccc(Cl)cc1 the results were MITF primary 4.4, GPR151 activ -0.1, FBW7 act 0.1 and TEAD-YAP block 3.2.
`COC(=O)C(NC(=O)c1ccccc1)(Nc1sc2c(c1C#N)CCC(C)C2)C(F)(F)F` (stereo not drawn) gave MITF primary -1.9, GPR151 activ 1.7, FBW7 act -0.1 and TEAD-YAP block -5.5.
Cc1c(C(=O)CSc2ccc(F)cc2F)sc2ncnn12 was read as MITF primary 10.3, GPR151 activ 5.9*, FBW7 act 0.0, TEAD-YAP block -7.6, GPR151 confirm 0.2 and GPR119 ag 7.0.
For CCn1c(SCC(=O)Nc2cc(OC)cc(OC)c2)nnc1-c1cccs1 the results were MITF primary -0.6, GPR151 activ 5.5*, FBW7 act 1.0, TEAD-YAP block 18.2, GPR151 confirm 0.1 and GPR119 ag -0.4.
O=C(CC1Sc2ccccc2NC1=O)NCc1ccc2c(c1)OCO2 (stereo not drawn) was read as MITF primary 1.0, GPR151 activ 7.3*, FBW7 act 0.0, TEAD-YAP block 2.4, GPR151 confirm -0.9 and GPR119 ag -10.6.
Screening Cc1cccc(N2C(=O)NC(=O)/C(=C\c3cccc(O)c3)C2=O)c1 returned MITF primary 3.8, GPR151 activ 0.5, FBW7 act -0.3 and TEAD-YAP block -2.5.
`Cc1cc(N/N=C/c2cccc([N+](=O)[O-])c2)nc(-c2ccccc2O)n1` gave MITF primary 12.5, GPR151 activ -0.5, FBW7 act 0.2 and TEAD-YAP block 1.9.
Screening Cc1c(C(=O)N2CCCCC2)sc2ncn(CC(=O)N3CCOCC3)c(=O)c12 returned MITF primary -10.3, GPR151 activ -0.3, FBW7 act -0.1 and TEAD-YAP block 1.9.
For O=C(c1cn(-c2ccccc2)nc1-c1cccs1)N1CCOCC1 the results were MITF primary -16.1, GPR151 activ 1.1, FBW7 act 0.0 and TEAD-YAP block -15.1.
CCOC(=O)c1c(-c2ccc(C)o2)csc1NC(=O)c1cccs1 was read as MITF primary 10.7, GPR151 activ 8.2*, FBW7 act 0.0, TEAD-YAP block 2.5, GPR151 confirm -0.7 and GPR119 ag 2.3.
Screening CC(NCC(C)(C)CN(C)C)C(=O)Nc1ccccc1 (stereo not drawn) returned MITF primary 5.7, GPR151 activ 7.0*, FBW7 act -0.1, TEAD-YAP block 4.5, GPR151 confirm 0.9 and GPR119 ag 2.7.
CC(=O)c1ccc(Nc2c(-c3ccccc3)c(=O)c2=O)cc1 was read as MITF primary 23.1, GPR151 activ 5.4*, FBW7 act 0.4, TEAD-YAP block 8.5, GPR151 confirm -0.1 and GPR119 ag -7.8.
Nc1nc(NC(=O)C(Cl)(Cl)Cl)nn1-c1ccccc1 was read as MITF primary 24.6, GPR151 activ 7.0*, FBW7 act -0.8, TEAD-YAP block -4.9, GPR151 confirm -0.3 and GPR119 ag -14.1.
For Cc1ccc2cc3c(nc2c1C)OCCN(C(=O)c1ccco1)C3 the results were MITF primary 15.9, GPR151 activ 5.7*, FBW7 act 0.0, TEAD-YAP block 6.2, GPR151 confirm 0.1 and GPR119 ag -5.5.
For CCOc1ccccc1CNCCNC(=O)c1nonc1N the results were MITF primary 7.1, GPR151 activ 6.3*, FBW7 act 0.1, TEAD-YAP block 6.5, GPR151 confirm -0.1 and GPR119 ag -6.2.
`O=[N+]([O-])c1ccc(NC2CCCCC2)nc1` gave MITF primary 0.3, GPR151 activ -0.6, FBW7 act -0.3 and TEAD-YAP block -3.2.
COc1ccc(NC(=S)NNS(=O)(=O)c2cccc([N+](=O)[O-])c2)cc1 was read as MITF primary -23.7, GPR151 activ 4.9*, FBW7 act -0.2, TEAD-YAP block -11.1, GPR151 confirm 0.1 and GPR119 ag -13.2.
Screening Cc1c(C(=O)N/N=C/c2cccc([N+](=O)[O-])c2)[nH]c2c([N+](=O)[O-])cccc12 returned MITF primary 0.9, GPR151 activ 5.2*, FBW7 act 0.0, TEAD-YAP block -7.0, GPR151 confirm -0.5 and GPR119 ag -9.1.
